TWEAK Fn14 block: blocks TWEAK-Fn14 interaction in a reporter cell assay | TWEAK-stimulated Fn14 reporter cells, luciferase luminescence, 8 h | AID 1159606 | inhibition, % at 10 µM | hit rate 2% among 360,000; in the data active = inhibition above about 50%
HIF-2a block: blocks HIF-2a reporter activity; 786-0 RCC cells HIF-2a reporter, luciferase luminescence, overnight; inhibition, % at 18.8 µM; hit rate 0.72% among 360,000; AID 624352;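 active = inhibition of the luminescence signal of 40% or more relative to plate controls, in a single-dose primary screen at 18.75 µM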
HSP90 inh: inhibitors of HSP90 luciferase refolding in rabbit reticulocyte lysate; inhibition, % at 5.6 µM; hit rate 0.91% among 290,000; AID 1789; luciferase refolding luminescence, 3 h;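 active = inhibition above the screen-wide mean plus 3 SD, computed separately per campaign, cut at about 16% in these data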;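 also: 0% = DMSO wells and 100% = 60 µM geldanamycin wells; inhibitors lower the luminescence because luciferase stays unfolded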
TROY NFkB inh: TROY signaling inhibition; Q293 LMP1-TROYcd NF-kB luciferase reporter, 4 h; inhibition, % at 10 µM; hit rate 0.98% among 360,000; AID 1347056;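 active = compounds whose plate-normalised and pattern-corrected inhibition of the luciferase reporter signal at the single screening dose is 50% or more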
aSyn 5UTR inh: MLPCN primary screen, SNCA 5' untranslated region. alpha-synuclein 5'UTR reporter, inhibitor activity. inhibition, % (tested at 7.5 µM). hit rate 0.82% among 300,000. AID 1813; in the data active = inhibition above about 60%;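 also: H4 neuroglioblastoma cells stably carrying SNCA 5'UTR luciferase fusion; 0% = DMSO wells and 100% = positive control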
TRAIL sens C8: caspase-8 TRAIL sensitization; NB7+C8 cells + TRAIL, ATPlite viability luminescence; inhibition (viability loss, TRAIL sensitization), % at 10 µM; hit rate 1% among 360,000; AID 624354;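 active = compounds causing at least 50% loss of cell viability in the single-dose screen, relative to plate controls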
* = called active by the depositor. An excerpt weighted towards active compounds, which were near 3.9% of everything screened.

Results for O=C(CCl)N(CCc1ccccc1)CCc1ccccc1 ?
TWEAK Fn14 block: 9; HIF-2a block: -5; HSP90 inh: 4; TROY NFkB inh: 1; aSyn 5UTR inh: -20; TRAIL sens C8: 95*

Results for CC(C)(C)NC(=O)C(c1ccc(C#N)cc1)n1c(=O)c(-c2ccco2)nc2ccccc21 (stereo not drawn) ?
HIF-2a block: -1; TRAIL sens C8: 10

What do the screens show for `CN(C)C(=O)c1ccc(-n2cnc3ccccc3c2=O)cc1`?
TWEAK Fn14 block: -8; HIF-2a block: -47; HSP90 inh: -2; TROY NFkB inh: -31; aSyn 5UTR inh: -18; TRAIL sens C8: -13

What do the screens show for `O=C(c1ccco1)N1CCN(c2nc3ccccc3c(=O)n2-c2ccccc2)CC1`?
TWEAK Fn14 block: -22; HIF-2a block: 11; HSP90 inh: -2; TROY NFkB inh: 61*; aSyn 5UTR inh: 10; TRAIL sens C8: -1

How did Cc1ccc(C)c2nc3sc(C(=O)N4CCOCC4)c(N)c3cc12 do in these assays?
TWEAK Fn14 block: -23; HIF-2a block: -251; HSP90 inh: 3; TROY NFkB inh: -8; aSyn 5UTR inh: -129; TRAIL sens C8: -47

How did Cc1cccc(Nc2nc3c(s2)CCCC3)c1 do in these assays?
TWEAK Fn14 block: -30; HIF-2a block: -280; HSP90 inh: -8; TROY NFkB inh: -65; aSyn 5UTR inh: -257; TRAIL sens C8: 4

How did Cc1ccc(S(=O)(=O)N2CCN(Cc3nc4ccccc4[nH]3)CC2)cc1C do in these assays?
TWEAK Fn14 block: -4; HIF-2a block: 8; HSP90 inh: -6; TROY NFkB inh: 53*; aSyn 5UTR inh: 4; TRAIL sens C8: -3

What do the screens show for `Cc1cccc(N/C=C/C(=O)c2cccs2)c1C`?
TWEAK Fn14 block: 58*; HIF-2a block: -83; HSP90 inh: 4; TROY NFkB inh: -18; aSyn 5UTR inh: -53; TRAIL sens C8: 79*

What do the screens show for `CCOC(=O)c1[nH]c(C)c(C(=O)N2CCc3ccccc32)c1C`?
TWEAK Fn14 block: 47; HIF-2a block: 12; HSP90 inh: 1; aSyn 5UTR inh: 90*; TRAIL sens C8: 10

Results for Cc1cc(C(=O)Cn2nc(C(=O)O)c3ccccc3c2=O)c(C)n1CCc1ccc(F)cc1 ?
TWEAK Fn14 block: -7; HIF-2a block: -9; HSP90 inh: 4; TROY NFkB inh: 22; aSyn 5UTR inh: 25; TRAIL sens C8: 19

What do the screens show for `CC1(C)CC2CC(C)(CN2C(=O)c2ccccc2)C1` (stereo not drawn)?
TWEAK Fn14 block: -3; HIF-2a block: 14; HSP90 inh: -1; TROY NFkB inh: 8; aSyn 5UTR inh: 14; TRAIL sens C8: 3

How did CCN(CC)C(=O)c1nn(-c2ccccc2)c2c1C1CCC2(C)C1(C)C (stereo not drawn) do in these assays?
TWEAK Fn14 block: 10; HIF-2a block: -5; HSP90 inh: 4; TROY NFkB inh: 33; aSyn 5UTR inh: 6; TRAIL sens C8: 51*

Results for O=C(NC(NC(=S)Nc1c(Cl)cccc1Cl)C(Cl)(Cl)Cl)c1cccc([N+](=O)[O-])c1 (stereo not drawn) ?
TWEAK Fn14 block: 60*; HIF-2a block: 11; HSP90 inh: 6; TROY NFkB inh: 45; aSyn 5UTR inh: 10; TRAIL sens C8: 12

How did COc1cccc(/C=N/NC(=O)c2ccc3nc[nH]c3c2)c1O do in these assays?
TWEAK Fn14 block: -15; HIF-2a block: 2; HSP90 inh: -1; TROY NFkB inh: -15; aSyn 5UTR inh: 1; TRAIL sens C8: 22

What do the screens show for `O=C(Nc1ccccc1-c1ccccc1NC(=O)c1ccco1)c1ccco1`?
TWEAK Fn14 block: 66*; HIF-2a block: 21; HSP90 inh: 0; aSyn 5UTR inh: 16; TRAIL sens C8: -17

Results for CCCNC(=O)c1cc(C2CCCCN2C(=O)c2cc(C(C)(C)C)nn2C)on1 (stereo not drawn) ?
TWEAK Fn14 block: 5; HIF-2a block: -6; TROY NFkB inh: -12; TRAIL sens C8: -8

Results for Oc1ccccc1/C=N/Nc1nn[nH]n1 ?
TWEAK Fn14 block: 9; HIF-2a block: 11; HSP90 inh: -1; TROY NFkB inh: -49; aSyn 5UTR inh: -11; TRAIL sens C8: 17

Results for O=C(NCc1ccccc1)C(c1ccc(C(F)(F)F)cc1)n1c(=O)c(-c2cc3ccccc3[nH]2)nc2ccccc21 (stereo not drawn) ?
HIF-2a block: -33; TRAIL sens C8: 6

What do the screens show for `Cc1ccc(Nc2nc(CSc3nnc(-c4ccccc4)n3C)cs2)cc1`?
TWEAK Fn14 block: 10; HIF-2a block: -153; HSP90 inh: 0; TROY NFkB inh: 50; aSyn 5UTR inh: -68; TRAIL sens C8: 50*

Results for O=[N+]([O-])c1cc(/C=N/n2cnnc2)ccc1N1CCCC1 ?
TWEAK Fn14 block: -6; HIF-2a block: 21; HSP90 inh: -1; TROY NFkB inh: 0; aSyn 5UTR inh: 65*; TRAIL sens C8: -5

What do the screens show for `Cc1cc(C)cc(Cn2cc(CN3CC(N4CCCCC4)CS3(=O)=O)nn2)c1` (stereo not drawn)?
TWEAK Fn14 block: -6; HIF-2a block: 1; TROY NFkB inh: -10; TRAIL sens C8: 3

What do the screens show for `C[C@@H]1CN([C@H](C)CO)C(=O)CCCn2cc(nn2)CO[C@H]1CN(C)S(=O)(=O)c1ccc(C#N)cc1`?
TWEAK Fn14 block: -19; HIF-2a block: 2; TROY NFkB inh: -25; TRAIL sens C8: 3

How did O=C(C1=C[C@@H](c2coc3ccccc3c2=O)C[C@@H](OCCCCO)O1)N1CCN(Cc2ccc3c(c2)OCO3)CC1 do in these assays?
TWEAK Fn14 block: -29; HIF-2a block: 7; HSP90 inh: 17*; TROY NFkB inh: -1; aSyn 5UTR inh: 27; TRAIL sens C8: 2

Results for O=C(Nc1ccc(Br)cc1)C1CCN(C(=O)c2ccco2)CC1 ?
TWEAK Fn14 block: 55*; HIF-2a block: 7; HSP90 inh: -2; TROY NFkB inh: -14; aSyn 5UTR inh: -6; TRAIL sens C8: -7

Results for C/C(=N\NC(=O)CCCNc1ccc(C)cc1)c1ccccn1 ?
TWEAK Fn14 block: -5; HIF-2a block: 27; HSP90 inh: -2; TROY NFkB inh: -18; aSyn 5UTR inh: 78*; TRAIL sens C8: -2

How did COc1ccc(-c2ccc3c(c2)C2CC3CCN2)cc1 (stereo not drawn) do in these assays?
TWEAK Fn14 block: 6; HIF-2a block: 4; TROY NFkB inh: -21; TRAIL sens C8: -9

What do the screens show for `Cc1cn([C@H]2C[C@H](O)[C@@H](CNCc3ccccc3OCCCN3CCOCC3)O2)c(=O)[nH]c1=O`?
TWEAK Fn14 block: -1; HIF-2a block: 2; TROY NFkB inh: 9; TRAIL sens C8: -3

What do the screens show for `O=C(NC1CCCCC1)C(c1ccnc2ccccc12)n1c(=O)c(-c2ccccc2)nc2ccccc21` (stereo not drawn)?
HIF-2a block: -1; TRAIL sens C8: 17

How did CN(Cc1ccccc1)C(=O)C1(C)CCN1C(=O)Cc1ccc(Cl)cc1Cl (stereo not drawn) do in these assays?
TWEAK Fn14 block: 10; HIF-2a block: 19; TROY NFkB inh: 17; TRAIL sens C8: 26
